Our source for the growth values is PubChem BioAssay (NCI).

Values joined by “and” are separate entries in the source; they are usually repeats but may differ in a detail not shown here. Equal values may be shown once. About 83,000 compounds went through this panel and 20% of them were active in at least one assay; those are over-represented in the sample as a whole.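 96-well plates, one dose, 48 hours. Percent growth reported; active if below 10.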 Active and inactive are the calls of the source.

What all share (test): NCI-60 one-dose screen, 48 h (100 = growth as untreated, 0 = no growth, -100 = all killed)
What all share (conditions): 10 µM

The test system of assay [1] is NCI-H23 lung.
Assay [2] concerns NCI-H226 lung.
In assay [3] the test system is NCI-H322M lung.
The test system of assay [4] is HOP-62 NSCLC.
For assay [5], the system named is NCI-H460 lung.
Assay [6] deals with HOP-92 NSCLC.
Assay [7] relates to NCI-H522 lung.
Assay [8] concerns A549/ATCC NSCLC.
Assay [9] relates to 786-0 renal.
Assay [10] has as its system COLO 205 colon.
The test system of assay [11] is DU-145 prostate.
Assay [12] relates to K-562 leukemia.
In assay [13] the test system is MALME-3M melanoma.
Assay [14] concerns MDA-MB-231 breast.
The test system of assay [15] is RXF 393 renal.
The subject of assay [16] is SF-268 CNS.
The subject of assay [17] is SF-295 CNS.
For assay [18], the system named is SF-539 CNS.
Assay [19] relates to UACC-257 melanoma.
For assay [20], the system named is M14 melanoma.

As for `ClCc1ccc2ccccc2n1`, the growth is 85.2% (inactive) in [1]; 78.2% (inactive) in assay [2]; 100% (inactive) in [3]; 59.4% (inactive) in [4]; 110% (inactive) in assay [5]; 79.8% (inactive) in assay [6]. The growth in [7] was 95.4% (inactive); in [8], 102% (inactive); in [9] it was 103% (inactive); in assay [10], 128% (inactive); in [11], 102% (inactive); in assay [12] it was 72.3% (inactive). Besides, the growth in assay [13] was 97.6% (inactive); in assay [14], 102% (inactive); in assay [15], 95.5% (inactive); in assay [16], 80.5% (inactive); in [17], 87.3% (inactive); in assay [18] it was 106% (inactive). Moreover, the growth was 104% (inactive) in [19] and 84.7% (inactive) in assay [20].

Take `O=S(=O)(F)c1ccc(Cl)cc1`: the growth in assay [1] was 100% (inactive); in assay [2], 109% (inactive); in assay [3], 123% (inactive); in [4] it was 106% (inactive); in assay [5], 113% (inactive); in assay [6] it was 86.8% (inactive). The growth in assay [7] was 101% (inactive); in assay [8] it was 98.3% (inactive); in [9] it was 107% (inactive); in [10], 107% (inactive); in assay [11], 130% (inactive); in assay [12] it was 112% (inactive). For the same compound, the growth is 123% (inactive) in assay [13]; 115% (inactive) in assay [14]; 112% (inactive) in assay [15]; 97.6% (inactive) in assay [16]; 114% (inactive) in assay [17]; 99.7% (inactive) in [18]. The growth was 99.1% (inactive) in assay [19] and 104% (inactive) in [20].

Regarding `C/C(=C\c1ccc(Cl)c(Cl)c1)[N+](=O)[O-]`, the growth was 44.6% (inactive) and 94.8% (inactive) in assay [1]; 98.1% (inactive) in [2]; 94.6% (inactive) and 100% (inactive) in assay [3]; 86.9% (inactive) in assay [4]; 55.6% (inactive) and 105% (inactive) in assay [5]; -29.8% (active) and 89.5% (inactive) in [6]. For the same compound, the growth was -87.3% (active) and 82.6% (inactive) in assay [7]; 74.3% (inactive) and 76.6% (inactive) in assay [8]; 45.8% (inactive) and 94.9% (inactive) in [9]; -57.9% (active) and 101% (inactive) in assay [10]; 8.46% (active) and 104% (inactive) in [11]; 0.843% (active) and 78.6% (inactive) in assay [12]. Further, the growth in assay [13] was -55.4% (active) and 105% (inactive); in assay [14], -26.3% (active) and 101% (inactive); in assay [15], -91.7% (active) and 100% (inactive); in assay [16] it was -19.1% (active) and 102% (inactive); in [17], 94.5% (inactive); in assay [18], 96.3% (inactive) and 100% (inactive). The growth in assay [19] is -88.8% (active); in assay [20], -86.8% (active) and 95% (inactive).

`N#CCc1ccccc1`: the growth in assay [1] is 102% (inactive); in assay [2] it was 96.3% (inactive); in assay [3], 105% (inactive); in [4] it was 97.4% (inactive); in assay [5] it was 106% (inactive); in assay [6], 82.2% (inactive). Also, the growth in [7] is 99.4% (inactive); in [8], 101% (inactive); in [9] it was 101% (inactive); in [10] it was 107% (inactive); in [11], 113% (inactive); in [12], 98.3% (inactive). Also, the growth was 111% (inactive) in [13]; 98.4% (inactive) in assay [14]; 111% (inactive) in [15]; 93.4% (inactive) in assay [16]; 104% (inactive) in assay [17]; 96.5% (inactive) in assay [18]. In addition, the figures for the growth in assay [19] and in assay [20] were 103% (inactive) and 98.5% (inactive), respectively.

`O=[N+]([O-])c1cc[n+]([O-])c2ccccc12`: the growth in assay [1] was -72.1% (active); in [2], -17.8% (active); in assay [3], -18.3% (active); in [4], -47.9% (active); in assay [5], -58.4% (active); in assay [6] it was -41.6% (active). The growth in assay [7] was -61.6% (active); in assay [8] it was -25.1% (active); in assay [9], -49.2% (active); in [10], -74.9% (active); in [12], 0.325% (active); in assay [13], -69% (active). Further, the growth in assay [14] is -45.1% (active); in assay [15] it was -87.1% (active); in assay [16], 3.65% (active); in assay [17], -17.7% (active); in [18], -35% (active); in [19] it was -47.1% (active). In addition, the growth in [20] was -92.9% (active).

For `NC(=O)c1cc([N+](=O)[O-])c(Cl)c([N+](=O)[O-])c1`, the growth in assay [1] is 88.6% (inactive); in [2], 102% (inactive); in assay [3] it was 109% (inactive); in assay [4], 105% (inactive); in assay [5], 107% (inactive); in [6], 14.1% (inactive). Moreover, the growth was -4.01% (active) in [7]; 98.4% (inactive) in assay [8]; 91.2% (inactive) in assay [9]; -71.1% (active) in assay [10]; 65.5% (inactive) in [11]; 71.3% (inactive) in assay [13]. Further, the growth in assay [14] is 92.2% (inactive); in [15], 93.8% (inactive); in assay [16], 101% (inactive); in assay [17], 115% (inactive); in assay [18] it was 98.1% (inactive); in assay [19], 105% (inactive). Moreover, the growth in assay [20] was 78.6% (inactive).

As for `Cc1cc([N+](=O)[O-])c2ccccc2[n+]1[O-]`, the growth in [1] was -25.5% (active) and -33.7% (active); in [2], -4.63% (active) and -12.9% (active); in [3], -15.3% (active) and -45.7% (active); in assay [4], -20.4% (active) and -36.8% (active); in assay [5], -26.5% (active) and -38.4% (active); in assay [6], -8.69% (active) and -36.2% (active). In addition, the growth in assay [7] is -38.1% (active) and -83% (active); in assay [8], -23.4% (active) and -36.1% (active); in assay [9], -31.9% (active) and -30.8% (active); in assay [10] it was -63.1% (active) and -95.1% (active); in [11], -35.9% (active) and -37% (active); in assay [12], 1.04% (active) and -22.1% (active). Besides, the growth in assay [13] was -20.8% (active) and -41% (active); in [14], -17.4% (active) and -36.7% (active); in assay [15], -51.4% (active) and -66.4% (active); in assay [16] it was -12.7% (active) and -10.4% (active); in [17] it was -21% (active) and -59% (active); in assay [18] it was -49.2% (active) and -61.6% (active). Besides, the growth in assay [19] is 8.15% (active) and -28% (active); in assay [20] it was -80.7% (active) and -70.6% (active).
